Results from PubChem BioAssay (NCI).
Compounds without any hit were thinned out: in the full panel of roughly 79,000, 15% have a hit. Active and inactive are the calls of the source. No stated cut-off is given here; in the data, active means growth inhibition above about 70%; inactive means the rest.

Columns and labels:
[1] = NCI Yeast Anticancer Drug Screen. Data for the rad52 strain (AID 147);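 further: 0% = growth of vehicle-treated control cultures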; conditions: S. cerevisiae rad52 mutant growth inhibition, hits give high values
Summary of the method: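 Vehicle-treated cultures served as the reference for growth inhibition of compound-exposed yeast bearing a DNA repair mutation.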

[2] = NCI Yeast Anticancer Drug Screen. Data for the wt1 strain (AID 149);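 further: 0% = growth of vehicle-treated wt1 cultures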; conditions: S. cerevisiae wt1 strain (SPY 50644) growth inhibition, hits give high values
Summary of the method: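 Each compound is tested on wt1 yeast and the loss of growth versus vehicle gives the inhibition value.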

[3] = NCI Yeast Anticancer Drug Screen. Data for the rad50EPP+ strain (AID 151);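 further: 0% = growth of vehicle-treated control cultures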; conditions: S. cerevisiae rad50 mutant strain, hits give high values
Summary of the method: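 In this screen, rad50EPP+ yeast were exposed to compounds. Growth inhibition was scored against vehicle-treated controls.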

[4] = NCI Yeast Anticancer Drug Screen. Data for the mgt1 strain (AID 153); conditions: S. cerevisiae mgt1 mutant growth inhibition, hits give high values
Summary of the method: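 mgt1 strain exposed; growth vs vehicle control recorded as inhibition.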

[5] = NCI Yeast Anticancer Drug Screen. Data for the rad50 strain (AID 155);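 further: 0% = growth of vehicle-only cultures of the same strain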; conditions: S. cerevisiae rad50 strain growth inhibition, hits give high values
Summary of the method: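 Vehicle-treated cultures provide the reference for the growth inhibition reported for compound-exposed, repair-deficient yeast.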

[6] = NCI Yeast Anticancer Drug Screen. Data for the mec2-1 strain (AID 157); conditions: S. cerevisiae mec2-1 strain, hits give high values
Summary of the method: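 Vehicle-treated cultures served as reference for growth inhibition of compound-exposed mec2-1 yeast.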

[7] = NCI Yeast Anticancer Drug Screen. Data for the rad14 strain (AID 159);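 further: 0% = growth of vehicle-treated control cultures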; conditions: S. cerevisiae rad14 strain growth inhibition, hits give high values
Summary of the method: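 Inhibition of growth is reported for a repair-deficient yeast mutant following compound treatment, calculated relative to cultures that received vehicle.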

[8] = NCI Yeast Anticancer Drug Screen. Data for the sgs1 mgt1 strain (AID 161);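 further: 0% = growth of cultures given vehicle only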; conditions: S. cerevisiae sgs1 mgt1 strain, hits give high values
Summary of the method: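 Genetically altered yeast, compound exposure, growth inhibition relative to vehicle.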

[9] = NCI Yeast Anticancer Drug Screen. Data for the CLN2oe strain (AID 163);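 further: 0% = growth of vehicle-only control cultures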; conditions: S. cerevisiae CLN2oe strain, hits give high values
Summary of the method: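 Inhibition relative to vehicle-treated yeast is reported. Cells: strain with genetic alteration in cell-cycle control, grown with compound.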

[10] = NCI Yeast Anticancer Drug Screen. Data for the cln2 rad14 strain (AID 165);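 further: 0% = growth equal to vehicle treated cultures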; conditions: S. cerevisiae cln2 rad14 strain, hits give high values
Summary of the method: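 Each compound was tested on cln2 rad14 yeast. Inhibition of growth was calculated against vehicle-exposed controls.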

[11] = NCI Yeast Anticancer Drug Screen. Data for the bub3 strain (AID 167); conditions: S. cerevisiae bub3 mutant strain, hits give high values
Summary of the method: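 Mutant yeast screening strain plus compound; vehicle-treated cultures serve as the 0% inhibition reference.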

[12] = NCI Yeast Anticancer Drug Screen. Data for the wt2 strain (AID 169); conditions: S. cerevisiae wt2 strain growth inhibition, hits give high values
Summary of the method: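 Inhibition of yeast growth was determined after compound treatment, normalised to controls receiving only vehicle.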

[13] = NCI Yeast Anticancer Drug Screen. Data for the mlh1 strain (AID 171);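 further: 0% = growth of vehicle-treated control cultures of the same strain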; conditions: S. cerevisiae mlh1 strain growth inhibition, hits give high values
Summary of the method: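 Vehicle-normalised growth inhibition of a repair- or checkpoint-altered yeast strain following compound treatment.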

[14] = NCI Yeast Anticancer Drug Screen. Data for the sgs1 strain (AID 173);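 further: 0% = growth of vehicle-only control cultures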; conditions: S. cerevisiae sgs1 mutant, hits give high values
Summary of the method: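 Screen format: yeast with repair or checkpoint alterations, compound exposure, growth read relative to vehicle.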

[15] = NCI Yeast Anticancer Drug Screen. Data for the mlh1 rad18 strain (AID 175); conditions: S. cerevisiae mlh1 rad18 strain growth inhibition, hits give high values
Summary of the method: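 Vehicle-treated cultures served as the reference for growth inhibition in a yeast strain carrying DNA damage repair alterations exposed to each compound.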

[16] = NCI Yeast Anticancer Drug Screen. Data for the rad18 strain (AID 177); conditions: S. cerevisiae rad18 mutant growth inhibition, hits give high values
Summary of the method: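 Test articles were incubated with altered yeast defective in DNA damage repair. Results are given as inhibition of growth versus vehicle.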

[17] = at 5.0 µM (retest, dose inferred, filed as 0.5)
[18] = at 50.0 µM (retest, dose inferred, filed as 5.0)

Measured: growth inhibition

O=C(N=Nc1cc(Cl)ccc1Cl)NNc1cc(Cl)ccc1Cl
active: [5]; [18] 76% | [5]; at 50.0 µM 74.4% | [6]; [18] 79% | [6]; at 50.0 µM 78.1% | [8]; [18] 73% | [10]; [18] 82% | [10]; at 50.0 µM 71.8% | [11]; [18] 81% | [15]; [18] 86%
inactive: [1]; at 1.2 µM -2% | [1]; at 3.7 µM -4% | [1]; at 11.0 µM -3% | [1]; at 33.0 µM -2% | [1]; at 100.0 µM 2% | [2]; at 1.2 µM -2% | [2]; at 3.7 µM 0% | [2]; at 11.0 µM -1% | [2]; at 33.0 µM 0% | [2]; at 100.0 µM 4% | [3]; at 1.2 µM -1% | [3]; at 3.7 µM -3% | [3]; at 11.0 µM -1% | [3]; at 33.0 µM -3% | [3]; at 100.0 µM 4% | [4]; at 1.2 µM -3% | [4]; at 3.7 µM -4% | [4]; at 11.0 µM 17% | [4]; at 33.0 µM -12% | [4]; at 100.0 µM 2% | [5]; at 1.2 µM -2% | [5]; at 3.7 µM -2% | [5]; [17] -2% | [5]; at 11.0 µM -23% | [5]; at 33.0 µM -1% | [5]; at 100.0 µM 3% | [6]; at 1.2 µM -1% | [6]; at 3.7 µM 0% | [6]; [17] 19% | [6]; at 11.0 µM 3% | [6]; at 33.0 µM -1% | [6]; at 100.0 µM 4% | [7]; at 1.2 µM -3% | [7]; at 3.7 µM -4% | [7]; at 11.0 µM -5% | [7]; at 33.0 µM 2% | [7]; at 100.0 µM 3% | [8]; [17] 3% | [8]; at 50.0 µM 66.5% | [9]; at 1.2 µM 0% | [9]; at 3.7 µM -7% | [9]; at 11.0 µM 0% | [9]; at 33.0 µM 0% | [9]; at 100.0 µM 9% | [10]; [17] 39% | [11]; at 1.2 µM -1% | [11]; at 3.7 µM 2% | [11]; [17] -30% | [11]; at 11.0 µM 3% | [11]; at 33.0 µM -7% | [11]; at 50.0 µM 60.1% | [11]; at 100.0 µM -6% | [12]; at 1.2 µM -1% | [12]; at 3.7 µM -3% | [12]; at 11.0 µM -2% | [12]; at 33.0 µM -1% | [12]; at 100.0 µM 2% | [13]; at 1.2 µM -1% | [13]; at 3.7 µM -5% | [13]; at 11.0 µM -3% | [13]; at 33.0 µM -1% | [13]; at 100.0 µM 1% | [14]; at 1.2 µM -2% | [14]; at 3.7 µM -1% | [14]; at 11.0 µM -1% | [14]; at 33.0 µM -1% | [14]; at 100.0 µM 1% | [15]; [17] 5% | [15]; at 50.0 µM 68.9% | [16]; at 1.2 µM -4% | [16]; at 3.7 µM -3% | [16]; at 11.0 µM -6% | [16]; at 33.0 µM -21% | [16]; at 100.0 µM 3%

c1ccc(-c2ccnc3c2ccc2c(-c4ccccc4)ccnc23)cc1
inactive: [1]; at 1.2 µM 4% | [1]; at 3.7 µM 21% | [1]; at 11.0 µM 50% | [2]; at 1.2 µM 5% | [2]; at 3.7 µM -4% | [2]; at 11.0 µM 9% | [3]; at 1.2 µM 2% | [3]; at 3.7 µM -4% | [3]; at 11.0 µM 22% | [4]; at 1.2 µM 10% | [4]; at 3.7 µM -9% | [4]; at 11.0 µM 63% | [5]; at 1.2 µM 7% | [5]; at 3.7 µM 13% | [5]; [17] 2% | [5]; at 11.0 µM 67% | [6]; at 1.2 µM 22% | [6]; at 3.7 µM 24% | [6]; [17] -31% | [6]; at 11.0 µM 53% | [7]; at 1.2 µM -6% | [7]; at 3.7 µM -17% | [7]; at 11.0 µM 54% | [8]; [17] 23% | [9]; at 1.2 µM -8% | [9]; at 3.7 µM -20% | [9]; at 11.0 µM 50% | [10]; [17] 48% | [11]; at 1.2 µM 24% | [11]; at 3.7 µM 27% | [11]; [17] 11% | [11]; at 11.0 µM 60% | [12]; at 1.2 µM 0% | [12]; at 3.7 µM -3% | [12]; at 11.0 µM 11% | [13]; at 1.2 µM -7% | [13]; at 3.7 µM -8% | [13]; at 11.0 µM 46% | [14]; at 1.2 µM 12% | [14]; at 3.7 µM 11% | [14]; at 11.0 µM 62% | [15]; [17] -32% | [16]; at 1.2 µM 9% | [16]; at 3.7 µM 12% | [16]; at 11.0 µM 49%
active: [1]; at 33.0 µM 99% | [1]; at 100.0 µM 99% | [2]; at 33.0 µM 97% | [2]; at 100.0 µM 97% | [3]; at 33.0 µM 97% | [3]; at 100.0 µM 97% | [4]; at 33.0 µM 98% | [4]; at 100.0 µM 97% | [5]; at 33.0 µM 98% | [5]; [18] 97% | [5]; at 50.0 µM 91.2% | [5]; at 100.0 µM 97% | [6]; at 33.0 µM 99% | [6]; [18] 98% | [6]; at 50.0 µM 92.8% | [6]; at 100.0 µM 96% | [7]; at 33.0 µM 98% | [7]; at 100.0 µM 97% | [8]; [18] 97% | [8]; at 50.0 µM 92.1% | [9]; at 33.0 µM 98% | [9]; at 100.0 µM 98% | [10]; [18] 96% | [10]; at 50.0 µM 92% | [11]; at 33.0 µM 98% | [11]; [18] 96% | [11]; at 50.0 µM 90.3% | [11]; at 100.0 µM 97% | [12]; at 33.0 µM 98% | [12]; at 100.0 µM 97% | [13]; at 33.0 µM 98% | [13]; at 100.0 µM 98% | [14]; at 33.0 µM 98% | [14]; at 100.0 µM 96% | [15]; [18] 97% | [15]; at 50.0 µM 90.3% | [16]; at 33.0 µM 98% | [16]; at 100.0 µM 97%
